# CYP2C9 inh: human CYP2C9 inhibition | AID 777 | 96,000 tested, 20% active | CYP2C9 Supersomes, luciferin-H conversion, luminescence | P11712 | inhibition, % at 5 µM;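 active = blocking of liver enzyme CYP2C9 beyond about 50% at 5 µM, limit read from the data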
# CYP2C19 act: cytochrome P450 2C19 (human) activation; activation factor at 5 µM; 96,000 tested, under 10 active; AID 1025; P33261; recombinant CYP2C19, luciferin-H EGE luminescence; hits give high values; 0 = fully inhibited enzyme, 1 = untreated enzyme;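 active = activation factor of at least 2 at 5 µM in the primary screen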;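 also: 0 = wells with 2.5 mM tranylcypromine and 1 = vehicle-only wells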
# CYP2C9 act: increases human cytochrome P450 2C9 activity. P11712. recombinant CYP2C9, luciferin-H conversion, luminescence; hits give high values; factor 1 = untreated enzyme, 0 = blocked. activation factor at 5 µM. 96,000 tested, 1.4% active. AID 1024;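 active = activation factor of 2 or more for CYP2C9 at a 5 µM dose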;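 also: 0 = sulfaphenazole-blocked wells and 1 = vehicle-only wells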
# CYP2C19 inh: inhibitors of human CYP2C19; AID 778; P33261; 96,000 tested, 21% active; CYP2C19 Supersomes, luciferin-H EGE luminescence, 30 min; inhibition, % at 5 µM;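 active = CYP2C19 inhibition above a set limit at 5 µM in the primary screen, cut at about 50% in these data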;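 also: plate controls were negative control wells for no effect and 2.5 mM tranylcypromine positive control for full effect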
# Cav32 inh: inhibitors of human Cav3.2 T-type calcium channel; O95180; Cav3.2-expressing cells, Fluo-4 calcium fluorescence FDSS; hits give low values; B-score at 10 µM; 100,000 tested, 4% active; AID 449739;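 active = single-dose well whose peak fluorescence ratio is a statistical outlier from its plate by either plate-standardised score or position-corrected B-score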
# Starred values were filed as active, the others as inactive; x = no result given. A selection: hits, their analogues and other compounds. The true share with any hit is near 27%.
SMILES,CYP2C9 inh,CYP2C19 act,CYP2C9 act,CYP2C19 inh,Cav32 inh
CCOc1cc(-c2cc(-c3ccc(C)cc3)nc(N)c2C#N)ccc1O,84.4*,0.6,0.2,39.6,0.545
CN(Cc1cccc(F)c1)C(=O)c1ccc(S(=O)(=O)C(F)F)cc1,-9.5,0.4,1.1,59.3*,0.812
Cc1ccc(NC(NC(=O)c2cccs2)C(Cl)(Cl)Cl)cc1 (configuration not stated),99.2*,0.1,0,94.8*,-1.1
N#CC(c1ccccc1)c1ccc(C(=O)c2ccc(F)cc2)cc1 (configuration not stated),99.2*,0.1,0,91.0*,-0.652
CCOC(=O)C1=C(CCc2ccccc2)NC(=O)NC1c1ccc(C#N)cc1 (configuration not stated),x,x,x,x,-0.267
CCOc1cc(/C=C(\C#N)c2[nH]nc(N)c2C#N)ccc1O,-4.1,0.4,1,60.1*,0.0187
CCN(CC)CCNC(=O)C1c2cc(OC)c(OC)cc2C(=O)N2CCc3ccccc3C12 (configuration not stated),76.5*,1,0.2,2.1,0.536
CC(=O)Nc1ccc(C(=O)Nc2ccc(S(=O)(=O)NCC3CCCO3)cc2)cc1 (configuration not stated),31.5,0.9,0.7,9.3,0.0504
CNC(=O)CSc1nc(N)c2c3c(sc2n1)CCC3,12.5,1,0.9,2.9,0.145
Cc1ccc(S(=O)(=O)N2CCOCC2)cc1NC(=O)c1cc2c(s1)CCC2,63.8*,0.5,0.4,51.9*,x
COc1ccc(-c2nc(CSCC(=O)NCc3ccc4c(c3)OCO4)c(C)o2)cc1OC,52.8*,0.3,0.5,65.1*,0.0312
O=C(NC1CCCCC1)C(c1ccc2ncccc2c1)N(Cc1cccs1)C(=O)c1cccs1 (configuration not stated),59.3*,0.4,0.4,60.0*,-1.6
CCOC(=O)C1CCN(C(=O)CCCCn2c(=O)[nH]c3ccccc3c2=O)CC1,x,x,x,x,-0.202
CN=C1SC(CC(=O)Nc2cccc(C(F)(F)F)c2)C(=O)N1C (configuration not stated),-286.3,0.7,3.9*,32.6,-0.0776
CC(CCc1ccccc1)NC(=O)c1ccncc1 (configuration not stated),93.8*,0,0.1,99.7*,0.185
O=C1Cn2c(nc3ccccc32)N1c1cccc(C(F)(F)F)c1,31.0,0.4,0.7,59.0*,0.254
O=C(CSc1nc(-c2ccncc2)nn1CC(=O)N1CCCCC1)NC1CCCC1,78.7*,0.4,0.2,63.5*,0.103
CC1(C)CC(=O)C(C(=O)/C=C/NCCc2ccccc2)C(=O)C1,73.6*,1,0.3,3.4,-1.28
CC(C)(C)OC(=O)N1CCC2(CC1)Oc1ccc(F)cc1C(=O)C21CC(c2ccccc2)=NO1 (configuration not stated),x,x,x,x,-1.26
CCn1c(SCC(=O)Nc2ccccc2-c2ccccc2)nnc1-c1ccoc1C,85.5*,0.2,0.1,80.3*,-1.12
O=C(CCn1cccc1)NC1CCCc2ccccc21 (configuration not stated),1.8,0.9,1,11.5,0.588
CC12C=CC3(O1)C(C(=O)N(c1ccccc1)C3C(=O)NC1CCCC1)C2C(N)=O (configuration not stated),x,x,x,x,0.258
COc1ccc(S(=O)(=O)N2CCCC(C(=O)NCc3ccco3)C2)cc1Cl (configuration not stated),-45.3,0.7,1.5,32.6,-0.266
Cn1cc(CN2CCN(c3ccccc3)CC2)c2ccccc21,-74.9,0.7,1.7,33.9,-0.956
CC1=C(C(=O)Nc2cc(C)ccc2C)C(c2cccs2)NC(=S)N1 (configuration not stated),21.7,1,0.8,1.2,0.0605
SMILES,CYP2C9 inh,CYP2C19 act,CYP2C9 act,CYP2C19 inh,Cav32 inh
CCC/C(=N/NC(=O)c1csc(C)c1C)c1ccc(Cl)s1,0.4,0.7,1,31.0,-1.11
COC(=O)/C=C(\C)NC(=O)c1ccccc1Cl,11.3,0.2,0.9,80.1*,-0.033
COc1ccc(/C(=N\O)c2ncc(C(F)(F)F)cc2Cl)cc1,13.9,0.2,0.9,79.1*,-2.88
COc1ccc(NCc2n[nH]nc2-c2ccccc2)cc1Cl,86.0*,0,0.1,96.9*,-3.24
CC1=C(C(=O)OCc2ccc3c(c2)OCO3)C(c2ccccc2OCc2ccccc2)NC(=O)N1 (configuration not stated),99.0*,0.7,0,29.8,-3.44
Cc1ccc2cc(C(c3nnnn3C3CCCC3)N(Cc3cccnc3)Cc3ccco3)c(=O)[nH]c2c1 (configuration not stated),74.1*,0.1,0.3,92.0*,-2.57
CCOc1ccc(N2C(=O)CC(n3nc(C)cc3C)C2=O)cc1 (configuration not stated),x,x,x,x,-0.1
CSc1cccc(NS(=O)(=O)c2cccs2)c1,13.7,0.7,0.9,31.7,-0.776
Cc1coc2c1c(C)cc1oc(=O)c(Cc3ccccc3)c(C)c12,10.0,0.5,0.9,53.3*,-0.0526
CCc1nnc(NC(=O)c2ccc(S(=O)(=O)N3CCCc4ccccc43)cc2)o1,62.3*,1,0.4,0.9,-1.62
CCSc1nc2c(sc3nc(C)cc(C)c32)c(=O)[nH]1,57.9*,0.9,0.4,13.9,x
CCSc1nnc(NC(=O)C2Cc3ccccc3CN2C(=O)c2ccco2)s1 (configuration not stated),52.7*,0.8,0.5,22.6,-1.19
C/C(=N/NC(=O)c1ccoc1C)C12CC3CC(CC(C3)C1)C2,12.0,0.4,0.9,56.6*,-2.37
COc1ccc(N(CC(=O)N2CCCCC2)S(=O)(=O)c2ccccc2)c(OC)c1,48.6,0.5,0.5,52.7*,1.39
Clc1ccc(-c2nn3c(-c4ccccn4)nnc3s2)c(Cl)c1,28.6,0.7,0.7,34.8,x
Cc1ccc(C)c2c1[nH]c1ccccc12,2.6,0.1,1,86.2*,0.0688
COC(=O)c1ccccc1NC(=O)CSCC(=O)Nc1ccccc1,33.6,0.5,0.7,53.4*,0.698
CCN(Cc1ccccc1)C(c1ccc(C(F)(F)F)cc1)c1nnnn1C(C)(C)C (configuration not stated),x,x,x,x,-4.35*
Nc1nc(SCc2nnc(SCC(=O)O)n2-c2ccccc2)nc2sc3c(c12)CCCC3,15.3,1.2,0.8,-15.2,0.532
Cn1c(SCC(=O)Nc2sc3c(c2C#N)CCC3)nnc1C1COc2ccccc2O1 (configuration not stated),67.0*,0.8,0.3,21.7,-3.21
COC(=O)CSc1nnc(CSc2nc(C)cc(C)n2)n1Cc1ccco1,14.2,0.5,0.9,45.3,0.0248
c1ccc(-c2ncnc3nc4n(c23)CCC4)cc1,1.4,1,1,-2.3,0.391
COCCn1cc(C(=S)N2CCOCC2)c2ccccc21,-33.0,1.1,1.3,-5.4,1.33
COc1cccc(NC(=O)CSCC(=O)O)c1,12.0,0.9,0.9,11.9,-0.173
O=C(NCc1cccnc1)C1CC(=O)N(CCc2ccccc2)C1 (configuration not stated),1.0,0.2,1,79.7*,-0.658
Cc1cc(N2CCCCCC2)nc2ccccc12,0.5,0.8,1,21.0,-0.408

# Source: PubChem (several laboratories)
